Data on seven compounds can be found in PubChem BioAssay (NCI).

The panel holds about 83,000 compounds, 20% with a hit somewhere; the sample as a whole holds those more often.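 Activity criterion: percent growth below 10, measured after cells in 96-well plates were exposed to a single compound concentration for 48 hours.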 Calls of active or inactive are those of the source.

The test system of the experiment is SW-620 colon. Put plainly: NCI-60 one-dose screen, 48 h (100 = growth as untreated, 0 = no growth, -100 = all killed). The following applies: 10 µM.
Regarding `N=C1S/C(=C/c2ccc(-c3ccc4c(c3)C(=O)NC4=O)o2)C(=O)N1c1ccc(Br)cc1`, the growth was 48.5% (inactive).

Regarding `c1cnc2[nH]cc(-c3nc(-c4ccsc4)cs3)c2c1`, the growth is 111% (inactive).

Consider `Clc1nc2ccc(Br)cc2cc1-c1nc2ccccc2[nH]1`, for which the growth was 89.7% (inactive).

As to `Nc1nc(Cl)nc2c1ncn2C1O[C@H](CO)[C@@H](O)[C@@H]1F` (some centres not stated), the growth was 49.7% (inactive).

For `COc1ccc([C@H]2[C@H](C(=O)Nc3cccnc3)c3ccccc3C(=O)N2c2ccccc2)cc1`, the growth was 91.4% (inactive).

`COc1ccc(/C=C2\CCCC3C2=Nc2ccccc2NC3c2ccc(OC)cc2)cc1` (configuration not stated): the growth is 72.2% (inactive).

As for `O=S(=O)(NCCCNc1nccc(-c2cn(-c3ccccc3)nc2-c2ccc(Cl)c(O)c2)n1)c1ccccc1`, the growth is 102% (inactive).
